Details in all cases: incubation time: 27 h, anaerobic, 37 °C;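 for the amine columns active = adjusted P below 0.05 in both replicates with a change the same way and a mean fold change under 0.8 or over 1.25; inactive = the rest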
In experiment [1] the test system is Clostridium sporogenes DSM 1664. Description: growth (OD595) fold change vs plate DMSO controls (fold change (ratio)); higher = more growth. Summed up:
(§1)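 Growth is expressed as the fold change relative to the median of the DMSO control wells on each plate. Cultures in mGAM were grown anaerobically in 96-well plates for 27 h at 37 °C, shaken, and read at 595 nm. Readings were blank-subtracted, corrected for compound background with 20 µM compound solutions in water, and converted to OD with a calibration factor of 5. Fold changes above 1.5 were set to NA, and each value is the mean of 2 biological replicates.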

Experiment [2] deals with Escherichia coli IAI1. Described as above. The method in brief: as §1
For experiment [3], the system named is Klebsiella aerogenes DSM 30053. The description is as above. The method in brief:
as §1

In experiment [4] the test system is Ruminococcus gnavus DSM 108212. Described as above. Summed up: as §1
The subject of experiment [5] is Klebsiella aerogenes DSM 30053. Description: fold change of Histamine concentration vs plate DMSO controls (fold change (ratio)); higher = more amine produced, active = hit call of the paper (significant change in both replicates, either direction). The method in brief:
(§2)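 Extracts of whole anaerobic mGAM cultures were analysed for amines by LC–triple-quadrupole MS with dynamic MRM and external calibration curves, with drift corrected within batch. Four gut strains were grown at 37 °C for 27 h in 80 µL wells with compounds at 20 µM final, sweeteners at 50 µM final. Each value expresses fold change over plate DMSO controls. The average of 2 biological replicates is shown.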

Experiment [6] deals with Clostridium sporogenes DSM 1664. The experiment is described as follows: fold change of Tryptamine concentration vs plate DMSO controls (fold change (ratio)); higher = more amine produced, active = hit call of the paper (significant change in both replicates, either direction). Summed up:
as §2

Experiment [7] relates to Ruminococcus gnavus DSM 108212. The description is as above. Summed up:
as §2

Experiment [8] has as its system Escherichia coli IAI1. Description: fold change of Putrescine concentration vs plate DMSO controls (fold change (ratio)); higher = more amine produced, active = hit call of the paper (significant change in both replicates, either direction). Summed up:
as §2

The test system of experiment [9] is Klebsiella aerogenes DSM 30053. The experiment is described as above. Summed up:
as §2

In experiment [10] the test system is Escherichia coli IAI1. The experiment is described as follows: fold change of Cadaverine concentration vs plate DMSO controls (fold change (ratio)); higher = more amine produced, active = hit call of the paper (significant change in both replicates, either direction). Summed up: as §2
Experiment [11] relates to Klebsiella aerogenes DSM 30053. The description is as above. The method in brief:
as §2

Experiment [12] has as its system Ruminococcus gnavus DSM 108212. Description: fold change of 2-Phenylethylamine concentration vs plate DMSO controls (fold change (ratio)); higher = more amine produced, active = hit call of the paper (significant change in both replicates, either direction). Summed up: as §2

From the supplement of paper PMC12494721 come the findings set out here.

Where a name gives a salt, the structure may show the parent alone.

In the case of `CN1CCCC(n2nc(Cc3ccc(Cl)cc3)c3ccccc3c2=O)CC1` (centres undefined) [Azelastine hydrochloride] (20 µM), the growth in experiment [1] stood at 1.05; in experiment [2], 1.05; in [3] it was 0.95; in [4], 0.57. Further, the “fold change of Histamine concentration” value in [5] was 1.13 (inactive). Moreover, the figures for the “fold change of Tryptamine concentration” value in experiment [6] and in [7] were 0.963 (inactive) and 0.943 (inactive), respectively. Moreover, the “fold change of Putrescine concentration” value in [8] and in [9] was 1.03 (inactive) each time. Besides, the “fold change of Cadaverine concentration” value in [10] was 1.01 (inactive); in experiment [11], 0.976 (inactive). Besides, the “fold change of 2-Phenylethylamine concentration” value in [12] is 0.937 (inactive).
As for `CCCNC(C)(C)COC(=O)c1ccccc1` [Meprylcaine hydrochloride] (20 µM), the growth in [1] was found to be 0.985; in experiment [2] it was 1.02; in [3], 0.991; in experiment [4], 1.17. In [5], the “fold change of Histamine concentration” value was 1.02 (inactive). Further, the “fold change of Tryptamine concentration” value was 1.01 (inactive) in [6] and 1.04 (inactive) in experiment [7]. Also, the “fold change of Putrescine concentration” value in experiment [8] is 1.01 (inactive); in [9], 1 (inactive). Further, the “fold change of Cadaverine concentration” value in [10] is 1.04 (inactive); in experiment [11], 0.991 (inactive). In addition, the “fold change of 2-Phenylethylamine concentration” value in [12] was 1.01 (inactive).
Consider `CC[N+](C)(C)c1cccc(O)c1` [Edrophonium chloride] (20 µM), for which the growth was 1.07 in experiment [1], 1.06 in [2], 1.01 in [3] and 1.17 in experiment [4]. Further, in experiment [5], the “fold change of Histamine concentration” value was 1.07 (inactive). In addition, the “fold change of Tryptamine concentration” value is 0.998 (inactive) in experiment [6] and 1.14 (inactive) in experiment [7]. The “fold change of Putrescine concentration” value is 1.01 (inactive) in experiment [8] and 1.03 (inactive) in experiment [9]. Besides, the results for the “fold change of Cadaverine concentration” value in [10] and in experiment [11] were 0.919 (inactive) and 1 (inactive), respectively. For the same molecule, the “fold change of 2-Phenylethylamine concentration” value in experiment [12] was 1.11 (inactive).
On to `CN(c1nccc(=O)[nH]1)C1CCN(c2nc3ccccc3n2Cc2ccc(F)cc2)CC1` [Mizolastine] (20 µM), for which the growth in [1] was 1.22; in experiment [2], 1.02; in experiment [3], 1.04; in experiment [4] it was 1.24. The “fold change of Histamine concentration” value in experiment [5] is 1.03 (inactive). Also, the “fold change of Tryptamine concentration” value in [6] was 0.967 (inactive); in experiment [7] it was 0.973 (inactive). Besides, the entries for the “fold change of Putrescine concentration” value in experiment [8] and in experiment [9] were 0.986 (inactive) and 0.991 (inactive), respectively. The “fold change of Cadaverine concentration” value in [10] was 0.977 (inactive); in [11], 0.982 (inactive). In addition, in [12], the “fold change of 2-Phenylethylamine concentration” value was 0.967 (inactive).
In the case of `NS(=O)(=O)c1cc(C(=O)NN2C[C@@H]3[C@H]4CC[C@H](C4)[C@@H]3C2)ccc1Cl` [Tripamide] (20 µM), the growth in [1] is 0.981; in [2], 1.01; in [3] it was 0.978; in [4], 1.08. Moreover, the “fold change of Histamine concentration” value in [5] is 1.01 (inactive). Further, the figures for the “fold change of Tryptamine concentration” value in [6] and in [7] were 1.03 (inactive) and 1.06 (inactive), respectively. Moreover, the “fold change of Putrescine concentration” value in experiment [8] was 0.995 (inactive); in experiment [9] it was 0.981 (inactive). Moreover, the figures for the “fold change of Cadaverine concentration” value in [10] and in experiment [11] were 0.928 (inactive) and 0.998 (inactive), respectively. In experiment [12], the “fold change of 2-Phenylethylamine concentration” value was 1.05 (inactive).
With `CCCCNc1cc(C(=O)O)cc(S(N)(=O)=O)c1Oc1ccccc1` [Bumetanide] (20 µM), the growth in [1] stood at 1.19; in experiment [2] it was 1.01; in experiment [3], 1; in experiment [4], 0.971. Also, the “fold change of Histamine concentration” value in [5] was 0.994 (inactive). For the same molecule, the “fold change of Tryptamine concentration” value is 1.03 (inactive) in experiment [6] and 1.05 (inactive) in [7]. The “fold change of Putrescine concentration” value was 1.04 (inactive) in [8] and 1.02 (inactive) in [9]. Further, the figures for the “fold change of Cadaverine concentration” value in experiment [10] and in [11] were 1.03 (inactive) and 1 (inactive), respectively. In [12], the “fold change of 2-Phenylethylamine concentration” value is 1.07 (inactive).
With `Cc1cc(C#N)cc(C)c1Oc1nc(Nc2ccc(C#N)cc2)nc(N)c1Br` [Etravirine] (20 µM), the growth was 1.06 in experiment [1], 1.01 in experiment [2], 1.13 in [3] and 1.03 in [4]. In addition, the “fold change of Histamine concentration” value in experiment [5] is 1.01 (inactive). The “fold change of Tryptamine concentration” value in experiment [6] was 1.03 (inactive); in experiment [7], 0.995 (inactive). The “fold change of Putrescine concentration” value in experiment [8] is 1.03 (inactive); in [9], 1 (inactive). For the same molecule, the “fold change of Cadaverine concentration” value in [10] is 1.04 (inactive); in experiment [11], 0.981 (inactive). The “fold change of 2-Phenylethylamine concentration” value in [12] was 1.03 (inactive).
As to `CNCCCC1c2ccccc2C=Cc2ccccc21` [Protriptyline hydrochloride] (20 µM), the growth is 0.921 in experiment [1], 1.01 in [2], 0.958 in [3] and 0.968 in [4]. Moreover, the “fold change of Histamine concentration” value in [5] is 1.02 (inactive). Besides, the “fold change of Tryptamine concentration” value is 1.12 (inactive) in experiment [6] and 0.848 (inactive) in experiment [7]. Further, the figures for the “fold change of Putrescine concentration” value in experiment [8] and in experiment [9] were 1.17 (inactive) and 1.02 (inactive), respectively. Also, the “fold change of Cadaverine concentration” value in experiment [10] is 1.12 (inactive); in experiment [11], 0.998 (inactive). For the same molecule, the “fold change of 2-Phenylethylamine concentration” value in experiment [12] was 0.829 (inactive).
For `CCCCOc1cc(C(=O)OCCN(CC)CC)ccc1N` [Benoxinate hydrochloride] (20 µM), the growth in experiment [1] was 1.06; in experiment [2], 0.951; in experiment [3], 0.988; in experiment [4], 1.01. Besides, the “fold change of Histamine concentration” value in [5] was 1.05 (inactive). Also, the “fold change of Tryptamine concentration” value in [6] is 0.997 (inactive); in experiment [7], 1.04 (inactive). The results for the “fold change of Putrescine concentration” value in experiment [8] and in experiment [9] were 0.973 (inactive) and 1.01 (inactive), respectively. The “fold change of Cadaverine concentration” value in experiment [10] is 0.978 (inactive); in [11], 0.998 (inactive). Besides, the “fold change of 2-Phenylethylamine concentration” value in experiment [12] was 1.04 (inactive).
Regarding `NS(=O)(=O)c1cc(Cl)c(Cl)c(S(N)(=O)=O)c1` [Dichlorphenamide] (20 µM), the growth in experiment [1] turned out to be 0.963; in experiment [2] it was 0.998; in [3], 1.2; in experiment [4], 0.536. Further, the “fold change of Histamine concentration” value in experiment [5] is 0.902 (inactive). Moreover, the “fold change of Tryptamine concentration” value is 0.966 (inactive) in [6] and 0.572 (inactive) in experiment [7]. The “fold change of Putrescine concentration” value in experiment [8] was 1.06 (inactive); in experiment [9], 1.01 (inactive). Further, the results for the “fold change of Cadaverine concentration” value in experiment [10] and in experiment [11] were 0.995 (inactive) and 1.03 (inactive), respectively. For the same molecule, the “fold change of 2-Phenylethylamine concentration” value in [12] is 0.54 (inactive).
Turning to `CC(=O)OC[C@H]1O[C@@H](n2ncc(=O)[nH]c2=O)[C@H](OC(C)=O)[C@@H]1OC(C)=O` [Azaribine] (20 µM), the growth in [1] is 1.22; in experiment [2], 1.01; in experiment [3] it was 1; in experiment [4], 1.18. Also, the “fold change of Histamine concentration” value in [5] is 0.978 (inactive). The “fold change of Tryptamine concentration” value is 0.997 (inactive) in experiment [6] and 0.988 (inactive) in experiment [7]. In addition, the “fold change of Putrescine concentration” value is 1.05 (inactive) in experiment [8] and 1.04 (inactive) in experiment [9]. The “fold change of Cadaverine concentration” value was 0.944 (inactive) in experiment [10] and 1.02 (inactive) in experiment [11]. In addition, the “fold change of 2-Phenylethylamine concentration” value in experiment [12] was 0.96 (inactive).
With `N=C(NCCCCCCNC(=N)NC(=N)Nc1ccc(Cl)cc1)NC(=N)Nc1ccc(Cl)cc1` [Chlorhexidine] (20 µM), the growth stood at 0.00305 in [1], 0.885 in experiment [2], 0.782 in experiment [3] and 0.0252 in experiment [4]. Besides, the “fold change of Histamine concentration” value in [5] was 0.936 (inactive). Further, the “fold change of Tryptamine concentration” value is 0.032 (active) in [6] and 0.0867 (active) in experiment [7]. Besides, the “fold change of Putrescine concentration” value is 0.641 (inactive) in experiment [8] and 0.783 (inactive) in [9]. Also, the “fold change of Cadaverine concentration” value in experiment [10] was 1.98 (active); in experiment [11], 1 (inactive). Besides, the “fold change of 2-Phenylethylamine concentration” value in [12] is 0.0518 (active).
